Data taken from PubChem BioAssay.
The source made the active and inactive calls.

Experiments:
[1] = optical density shifts of acrAB sulA E. coli – strain DRC41, OD650, 48 h, E. coli filamentation inducer project, primary screen (AID 1152); settings: higher = more signal, called active from +8 up or from −8 down;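 further: E. coli MC1000 strain DRC41 lacking acrAB efflux pump and sulA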
[2] = probe aLefty1 binding on compound microarray – biochemical, small-molecule microarray, 635/667 nm fluorescence, primary screen (AID 1153); settings: higher = more signal;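 further: score merges spot fluorescence with signal-to-noise ratio from the scanned slide images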
[3] = plasmodial surface anion channel blockers, osmotic lysis – cell-based, P. falciparum Indochina, OD700, 1 h, primary screen (AID 1154); settings: P. falciparum Indochina infected RBC osmotic lysis, higher = more signal, called active from +8 up or from −8 down
[4] = plasmodial surface anion channel blockers, osmotic lysis – cell-based, P. falciparum Indochina, OD700, 2 h, primary screen (AID 1155);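 further: lysis reports solute entry through the parasite surface anion channel PSAC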; settings: P. falciparum Indochina infected erythrocytes, higher = more signal, called active from +8 up or from −8 down
[5] = changes in parasitized red cell lysis, either direction – P. falciparum Indochina, OD700, 3 h, PSAC antagonist project, primary screen (AID 1156); settings: P. falciparum-infected erythrocytes, osmotic lysis, higher = more signal, called active from +8 up or from −8 down
[6] = plasmodial surface anion channel blockers, osmotic lysis – cell-based, P. falciparum Indochina, OD700, 18 h, primary screen (AID 1157); settings: P. falciparum Indochina infected erythrocytes, osmotic lysis OD700, 18 h; higher = more signal, called active from +8 up or from −8 down
[7] = S6 kinase pathway phospho-S6 level changes – cell-based, A549, cytoblot, luminescence, serum-stimulated, primary screen (AID 1158); settings: 5 h, higher = more signal;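 further: serum-stimulated A549 lung adenocarcinoma cells; signal is phosphorylated S6 detected by cytoblot immunostaining with HRP secondary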
[8] = biological target: NADPH oxidase 2 (Homo sapiens) (UniProt P04839); test: compounds shifting NOX2 Amplex Red fluorescence – cell-based, HEK293-NOX2, PMA-stimulated, NOX inhibitor project, primary screen (AID 1159); settings: 45 min, higher = more signal, called active from +8 up or from −8 down; further: test concentration not given here
[9] = biological target: NADPH oxidase 4 (Homo sapiens) (UniProt Q9NPH5); test: compounds shifting NOX4 Amplex Red fluorescence – cell-based, HEK293-NOX4, tetracycline-induced, NOX inhibitor project, primary screen (AID 1160); settings: HEK293-NOX4, Amplex Red H2O2 fluorescence, 45 min; higher = more signal, called active from +8 up or from −8 down
[10] = biological target: NADPH oxidase 5 (Homo sapiens) (UniProt Q96PH1); test: compounds shifting NOX5 Amplex Red fluorescence – cell-based, HEK293-NOX5, NOX inhibitor project, primary screen (AID 1161); settings: HEK293-NOX5, ionomycin, 45 min, higher = more signal
NADPH oxidase 5 (Homo sapiens), sequence (Q96PH1 whole entry, looked up): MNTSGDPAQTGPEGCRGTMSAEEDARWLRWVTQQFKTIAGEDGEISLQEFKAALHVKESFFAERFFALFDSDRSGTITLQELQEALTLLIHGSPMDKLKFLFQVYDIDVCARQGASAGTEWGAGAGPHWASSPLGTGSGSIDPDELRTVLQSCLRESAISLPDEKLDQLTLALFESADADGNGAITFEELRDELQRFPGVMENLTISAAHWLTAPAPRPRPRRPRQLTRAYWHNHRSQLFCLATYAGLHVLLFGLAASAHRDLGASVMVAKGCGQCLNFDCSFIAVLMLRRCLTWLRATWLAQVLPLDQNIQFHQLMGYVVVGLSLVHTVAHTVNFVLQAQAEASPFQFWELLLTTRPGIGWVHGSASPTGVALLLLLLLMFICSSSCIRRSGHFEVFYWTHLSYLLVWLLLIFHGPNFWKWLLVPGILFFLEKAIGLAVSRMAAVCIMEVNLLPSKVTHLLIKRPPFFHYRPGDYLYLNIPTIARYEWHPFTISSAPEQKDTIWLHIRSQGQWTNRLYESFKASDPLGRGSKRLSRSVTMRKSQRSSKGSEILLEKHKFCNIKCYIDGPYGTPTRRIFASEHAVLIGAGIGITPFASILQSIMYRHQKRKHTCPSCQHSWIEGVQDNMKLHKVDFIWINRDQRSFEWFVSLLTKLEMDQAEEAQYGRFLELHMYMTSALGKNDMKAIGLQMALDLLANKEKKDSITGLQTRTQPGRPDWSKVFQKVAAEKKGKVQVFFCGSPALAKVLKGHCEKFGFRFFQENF

NADPH oxidase 2 (Homo sapiens), sequence (P04839 whole entry, looked up): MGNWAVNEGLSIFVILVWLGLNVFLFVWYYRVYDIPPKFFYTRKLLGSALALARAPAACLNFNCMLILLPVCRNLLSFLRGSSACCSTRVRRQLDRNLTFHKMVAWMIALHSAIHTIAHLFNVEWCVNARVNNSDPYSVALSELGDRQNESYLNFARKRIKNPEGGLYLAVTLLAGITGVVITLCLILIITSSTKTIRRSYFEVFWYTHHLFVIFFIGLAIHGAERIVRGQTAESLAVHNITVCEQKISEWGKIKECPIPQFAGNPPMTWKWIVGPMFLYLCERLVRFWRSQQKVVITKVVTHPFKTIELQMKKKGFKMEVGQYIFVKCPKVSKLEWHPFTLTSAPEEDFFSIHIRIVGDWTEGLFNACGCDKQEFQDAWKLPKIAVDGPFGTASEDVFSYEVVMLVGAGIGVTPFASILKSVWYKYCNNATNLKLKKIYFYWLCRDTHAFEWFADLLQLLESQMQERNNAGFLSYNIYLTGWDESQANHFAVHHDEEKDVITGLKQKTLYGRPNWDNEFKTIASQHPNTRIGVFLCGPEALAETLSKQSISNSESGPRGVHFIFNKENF
NADPH oxidase 4 (Homo sapiens), sequence (Q9NPH5 whole entry, looked up): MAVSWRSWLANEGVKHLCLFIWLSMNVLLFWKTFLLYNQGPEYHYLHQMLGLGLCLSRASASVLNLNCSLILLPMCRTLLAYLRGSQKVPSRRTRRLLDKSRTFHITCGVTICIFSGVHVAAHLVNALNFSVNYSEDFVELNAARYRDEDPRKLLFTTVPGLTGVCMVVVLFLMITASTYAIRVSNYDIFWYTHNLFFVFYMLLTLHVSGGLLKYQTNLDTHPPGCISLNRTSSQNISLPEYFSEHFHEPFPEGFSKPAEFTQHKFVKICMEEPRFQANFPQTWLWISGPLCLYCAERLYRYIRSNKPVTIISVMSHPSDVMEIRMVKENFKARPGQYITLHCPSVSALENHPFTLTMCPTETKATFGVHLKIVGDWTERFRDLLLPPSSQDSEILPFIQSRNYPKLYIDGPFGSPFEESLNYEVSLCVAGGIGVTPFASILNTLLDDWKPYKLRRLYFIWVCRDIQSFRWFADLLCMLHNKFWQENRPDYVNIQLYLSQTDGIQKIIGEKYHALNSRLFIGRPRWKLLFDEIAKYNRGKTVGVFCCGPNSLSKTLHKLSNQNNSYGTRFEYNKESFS

Compound | z-score [1] | composite z-score [2] | z-score [3] | z-score [4] | z-score [5] | z-score [6] | z-score [7] | z-score [8] | z-score [9] | z-score [10]
CCCC=C(CCC)[C@@H](NS(=O)(=O)CC12CCC(CC1=O)C2(C)C)c1ccc(C(=O)OC)cc1 (stereo not given in full) | -0.645 (inactive) | 0.0345 | -0.777 (inactive) | -0.825 (inactive) | -0.399 (inactive) | -1.81 (inactive) | 0.922 | 0.219 (inactive) | 0.669 (inactive) | 2.48
NC(=O)NCC#Cc1ccc2c(c1)[C@]1(C(=O)N2)[C@H](c2ccccc2OCCO)N2[C@H](c3ccccc3)[C@H](c3ccccc3)OC(=O)[C@H]2[C@@H]1C(=O)O | 0.851 (inactive) | -0.278 | 1.07 (inactive) | -0.525 (inactive) | -1.78 (inactive) | 0.0482 (inactive) | 0.171 | 2.78 (inactive) | 0.517 (inactive) | -0.123
CCOC(=O)[C@@H]1CCCCN1C(=O)C(=O)OC | -0.446 (inactive) | -0.0515 | -1.11 (inactive) | -0.164 (inactive) | -0.306 (inactive) | -0.262 (inactive) | -0.523 | 0.296 (inactive) | -0.28 (inactive) | 0.153
CCOC(=O)C1=C[C@@H](c2ccccc2)N(S(=O)(=O)c2ccc(C)cc2)[C@H]1c1ccc(OC)cc1 | -1.11 (inactive) | 1.02 | 1.18 (inactive) | 1.07 (inactive) | 0.106 (inactive) | 0.512 (inactive) | -0.887 | 0.156 (inactive) | 1.02 (inactive) | -0.348
CCCCCN1CC=CC23O[C@@H]4/C=C\CCC(C)OC(=O)C4[C@H]2C(=O)N(C(CO)C(C)C)[C@@H]3C1=O (stereo not given in full) | 1.66 (inactive) | -0.106 | 1.38 (inactive) | 0.881 (inactive) | 1.2 (inactive) | 0.699 (inactive) | -0.0209 | 1.36 (inactive) | -0.231 (inactive) | 1.86
COc1ccc(C#Cc2ccc3c(c2)[C@]2(C(=O)N3)[C@H](c3ccc(OCCO)cc3)N3[C@H](c4ccccc4)[C@H](c4ccccc4)OC(=O)[C@H]3[C@@H]2C(=O)NC[C@H](O)c2ccccc2)cc1 | 1.01 (inactive) | 0.145 | 1.97 (inactive) | 1.76 (inactive) | -0.403 (inactive) | 1.08 (inactive) | 0.0701 | 0.893 (inactive) | 0.194 (inactive) | -0.0443
CCCC[C@@H]1C[C@H]1[C@@H](NC(=O)c1cccs1)c1ccccc1C(F)(F)F | -1.04 (inactive) | 0.294 | 1.89 (inactive) | 1.12 (inactive) | -0.37 (inactive) | 0.544 (inactive) | -0.423 | -1.39 (inactive) | -3.14 (inactive) | -0.173
CCOC(=O)C[C@H]1[C@H](OC(=O)Cc2ccc3c(c2)OCO3)[C@@H](NC(=O)c2ccc3ccccc3n2)c2cc(OCCCO)ccc2N1C(=O)c1ccccc1 | 1.43 (inactive) | 0.101 | 8.88 (active) | 1.32 (inactive) | -0.576 (inactive) | 0.308 (inactive) | -0.246 | -1.88 (inactive) | 0.521 (inactive) | -2
COc1cc(OC)c(C(O)C2C=CC3C(=O)N(Cc4ccccc4)C(=O)C3N2n2cnnc2)cc1Br (stereo not given) | -1.21 (inactive) | 0.0509 | -0.0011 (inactive) | -0.731 (inactive) | 1.34 (inactive) | -2.29 (inactive) | 1.71 | -3.2 (inactive) | -1.35 (inactive) | -3.53
CC1CC/C=C\[C@H]2OC34C=CCN(C(C)(C)C)C(=O)[C@H]3N(CCCCCO)C(=O)[C@@H]4C2C(=O)O1 (stereo not given in full) | -0.121 (inactive) | -0.0984 | 0.204 (inactive) | 0.437 (inactive) | -0.136 (inactive) | 0.21 (inactive) | -0.333 | 0.673 (inactive) | -0.225 (inactive) | 1.3
CCCC=C(CCC)[C@@H](NP(=O)(c1ccccc1)c1ccccc1)c1ccc(-c2ccccc2)cc1 | -1.61 (inactive) | 0.408 | 3.5 (inactive) | 0.766 (inactive) | -1.07 (inactive) | 0.96 (inactive) | -0.422 | -1.02 (inactive) | -1.94 (inactive) | 2.3
COCCOC(=O)N1C(=O)[C@@]2(c3cc(C#CCCO)ccc31)[C@H](C(=O)Nc1nc3ccccc3s1)[C@H]1C(=O)O[C@H](c3ccccc3)[C@H](c3ccccc3)N1[C@@H]2c1ccc(O)cc1 | 0.0106 (inactive) | 0.126 | 1.41 (inactive) | 0.523 (inactive) | 1 (inactive) | 0.417 (inactive) | 0.0869 | 1.43 (inactive) | 0.0581 (inactive) | 0.329
NCCCCCNC(=O)[C@H]1C[C@H]2C(=O)N3CCC[C@H]3C(=O)N2[C@H]1c1cccc(OCCO)c1 | -0.068 (inactive) | 0.984 | 3.03 (inactive) | 0.598 (inactive) | 0.428 (inactive) | 0.301 (inactive) | -0.413 | 2.6 (inactive) | 0.413 (inactive) | 2.48
CCCC=C(CCC)[C@@H](NS(=O)(=O)c1ccc(C(F)(F)F)cc1)c1ccccc1 | -2.49 (inactive) | 0.379 | 0.669 (inactive) | 0.546 (inactive) | 0.248 (inactive) | 0.567 (inactive) | -0.286 | -0.832 (inactive) | -1.74 (inactive) | 2.42
[N-]=[N+]=Nc1ccccc1C[C@]1(C(=O)O)COC(c2ccc(OCCCO)cc2)=N1 | -0.541 (inactive) | 0.199 | 23.9 (active) | 8.27 (active) | 4.11 (inactive) | 0.935 (inactive) | -0.103 | -2.44 (inactive) | -0.992 (inactive) | -2.7
CCOC(=O)C[C@H]1[C@H](OC(=O)c2ccccc2-c2ccccc2)[C@@H](NC(=O)c2ccc3ccccc3n2)c2cc(OCCCO)ccc2N1C(=O)Cc1ccc(OC)cc1 | -0.783 (inactive) | 0.0986 | 5.91 (inactive) | 1.11 (inactive) | -0.0433 (inactive) | 0.549 (inactive) | -0.303 | 0.0348 (inactive) | 1.25 (inactive) | 0.76
CCCCC(=C=CC[C@H](O)c1ccc(OCCO)cc1)CCO | -0.495 (inactive) | -0.0967 | 12.9 (active) | 1.77 (inactive) | 1.06 (inactive) | 0.627 (inactive) | -0.517 | -0.649 (inactive) | -0.798 (inactive) | -2.06
C#Cc1cc2ccccc2oc1=O | -1.44 (inactive) | 0.228 | 3.02 (inactive) | 0.858 (inactive) | 0.898 (inactive) | 0.656 (inactive) | -0.668 | 0.0724 (inactive) | -1.35 (inactive) | -0.807
CN(C)C(=O)[C@@]1(Cc2ccccc2CN=[N+]=[N-])N=C(c2ccc(OCCCO)cc2)O[C@H]1c1ccccc1N=[N+]=[N-] | -0.383 (inactive) | 1.48 | 29.9 (active) | 26.7 (active) | 2.61 (inactive) | 6.04 (inactive) | 1.76 | -3.42 (inactive) | -0.18 (inactive) | -2.56
Cc1ccc(S[C@]2(C(=O)NCCN3CCOCC3)CC(=O)N(Cc3ccccc3Cl)[C@@H]2c2ccc(CO)cc2I)cc1 | 0.377 (inactive) | 1.55 | 5.93 (inactive) | 0.989 (inactive) | 0.676 (inactive) | 0.4 (inactive) | -0.389 | 1.78 (inactive) | -1.12 (inactive) | 1.15
COCCOC(=O)N1C(=O)[C@@]2(c3cc(C#CC4(O)CCCCCC4)ccc31)[C@H](C(=O)N1CCc3cc(OC)c(OC)cc3C1)[C@H]1C(=O)O[C@H](c3ccccc3)[C@H](c3ccccc3)N1[C@@H]2c1ccc(OCCO)cc1 | -0.073 (inactive) | -0.469 | 7.39 (inactive) | 2.64 (inactive) | 1.41 (inactive) | 1.64 (inactive) | 0.272 | 1.6 (inactive) | 0.614 (inactive) | 1.74
CCCNC(=O)[C@@]1(C)c2ccccc2C(=O)N(c2ccc(C)cn2)[C@H]1c1ccc(CO)cc1 | -0.819 (inactive) | 0.0533 | 1.57 (inactive) | 0.123 (inactive) | 0.181 (inactive) | 0.0101 (inactive) | 0.426 | -1.23 (inactive) | 0.155 (inactive) | 0.238
C=C(C(=O)CC[C@H](OC(=O)c1ccccc1-c1ccccc1C(=O)O)c1cccc(OCCO)c1)C(C)C | -0.567 (inactive) | -0.328 | 4.87 (inactive) | 0.857 (inactive) | 2.06 (inactive) | 0.503 (inactive) | 0.0988 | 1.49 (inactive) | 0.361 (inactive) | -1.48
COC(=O)[C@@]1(Cc2ccc(OC)cc2)[C@H]2c3cc(C(=O)N(C)C)n(Cc4ccc(OC(F)(F)F)cc4)c3C[C@H]2CN1C(=O)c1ccccc1 | -1.81 (inactive) | 0.407 | 0.404 (inactive) | 0.542 (inactive) | 0.219 (inactive) | 0.569 (inactive) | -1.19 | 0.262 (inactive) | -0.787 (inactive) | -0.499
C=CC[C@@H](OC(=O)Nc1ccc(SC)cc1)c1ccc(O)c(F)c1 | 0.959 (inactive) | -0.0573 | 24.1 (active) | 6.56 (inactive) | 1.9 (inactive) | 1.04 (inactive) | 0.42 | -5.77 (inactive) | -2.85 (inactive) | -3.25
COC(=O)[C@@]1(Cc2ccc(F)cc2)[C@H]2c3cc(C(=O)N(C)C)n(CCc4ccc(OC)c(Br)c4)c3C[C@H]2CN1C(=O)c1ccccc1 | -1.75 (inactive) | 1.32 | 1.89 (inactive) | -1.04 (inactive) | 0.746 (inactive) | -1.96 (inactive) | 1.24 | -3.62 (inactive) | -3.99 (inactive) | -4.26
Cc1ccc(S[C@]2(C(=O)NCc3ccccc3)CC(=O)N(C3CCCCC3)[C@@H]2c2ccc(CO)cc2I)cc1 | -0.148 (inactive) | -0.142 | 5.8 (inactive) | 1.34 (inactive) | 1.04 (inactive) | 0.841 (inactive) | 0.0194 | -0.031 (inactive) | 0.193 (inactive) | 1.79
